Results as given in PubChem BioAssay (NCATS).
Results filed as inconclusive are left out. Entries that show only a call come without a potency. Active and inactive are the calls of the source. Calls come from the whole dose curve; as a rule, active = well fitted cell-killing curve with a large enough effect; inconclusive = small, poorly fitted or top-dose-only effect, or effect the other way; inactive = no such curve, though single readings can be large or run the other way.

Assay: Quantitative High-Throughput drug screen in 47 multiple myeloma cell lines against the NCATS MIPE library collection: ARD_JJKsccE7 cell viability assay (AID 1918929)
Conditions: ARD myeloma cell line viability, CellTiter-Glo, 48 h; series mostly up to 45.8 µM
From the text: PI: Beverly A. Mock Ph.D.
Laboratory of Cancer Biology and Genetics,
Center for Cancer Research, National Cancer Institute,
National Institute of Health, Bethesda, Maryland
Drug resistance and disease progression are common in multiple myeloma (MM) patients, underscoring the need for new therapeutic combinations. […] We hypothesized that effective combinations would reduce MYC expression and enhance p16 activity. […] These preclinical data identify potentially useful drug combinations for evaluation in drug-resistant MM and reveal potential mechanisms of combined drug sensitivity.
Described herein is the primary MIPE qHTS used to cherrypick compounds. Validated compounds were then further tested for potential synergistic activiy.
[1] Peat TJ, Gaikwad SM, Dubois W, Gyabaah-Kessie N, Zhang S, Gorjifard S, Phyo Z, Andres M, Hughitt VK, Simpson RM, Miller MA, Girvin AT, Taylor A, Williams D, D'Antonio N, Zhang Y, Rajagopalan A, Flietner E, Wilson K, Zhang X, Shinn P, Klumpp-Thomas C, McKnight C, Itkin Z, Chen L, Kazandijian D, Zhang J, Michalowski AM, Simmons JK, Keats J, Thomas CJ, Mock BA. Drug combinations identified by high-throughput screening promote cell cycle transition and upregulate Smad pathways in myeloma. Cancer Lett. 2023 Aug 1;568:216284. doi: 10.1016/j.canlet.2023.216284. Epub 2023 Jun 24. PMID: 37356470; PMCID: PMC10408729.
SEQUENCE No. (e.g., 1, 2, 3, etc.); […] (e.g., Cells, Incubation, Reagent, etc.); VALUE and DESCRIPTION.
1; Cells; 5 uL; white, solid bottom 1536-well Greiner assay plate.
2; Compounds; 23 nL; Kalypsis pin tool (Wako USA) equipped with a 1536-well pin head to transfer to the assay plates.
3; Incubation; 48 hours; 37C incubation.
4; Reagent;5uL; CellTiter Glo (Promega).
5; Detector; 425V; Luminescence; Viewlux PerkinElmer.
NOTES (numbers refer to Sequence numbers above)
1. The cell-based screening methods employed in this study were like those previously published. Briefly, the corresponding myeloma cell lines were screened in 1,536-well plates with 500 cells, 5-uL per well for inhibition of cell viability (assessed by measuring ATP levels with CellTiterGlo).
2. NCATS MIPE 4.0 library of approved and investigational drugs were added using the Kalypsis pin tool. Wells treated with DMSO only for 100% viability and media only wells for 0% viability were used as controls.
3. The assay plates were covered and incubated for 48 hours in a 37C, 5% CO2 incubator with controlled humidity.
4. After 48 hours, CellTilter-GloTM luminescent substrate mix (Promega) reagent was added to the assay plate and plates we incubated for 5 min at room temperature.
5. Signal was measured as median relative luminescence units on a ViewLux (PerkinElmer) multiplate reader.
[1] Heske CM, Davis MI, Baumgart JT, Wilson K, Gormally MV, Chen L, Zhang X, Ceribelli M, Duveau DY, Guha R, Ferrer M, Arnaldez FI, Ji J, Tran HL, Zhang Y, Mendoza A, Helman LJ, Thomas CJ. Matrix Screen Identifies Synergistic Combination of PARP Inhibitors and Nicotinamide Phosphoribosyltransferase (NAMPT) Inhibitors in Ewing Sarcoma. Clin Cancer Res. 2017 Dec 1;23(23):7301-7311. doi: 10.1158/1078-0432.CCR-17-1121. Epub 2017 Sep 12. PMID: 28899971; PMCID: PMC6636827.
Potency is the fitted concentration of half-maximal effect.

| Structure (SMILES) | Potency |
| --- | --- |
| O=C(Nc1ccc(F)c(C(F)(F)F)c1)Nc1nnc(-c2ccncc2)s1 | inactive |
| Fc1ccc(Cl)cc1-c1nc(Nc2ccncc2)c2nccnc2n1 | inactive |
| Cc1c(CCOc2ccc(C(=O)O)cc2)c2cc(Cl)ccc2n1C(c1ccccc1)c1ccccc1 | inactive |
| CCc1cc(Nc2nccc(-c3c(-c4ccc(OC)c(C(=O)Nc5c(F)cccc5F)c4)nc4ccccn34)n2)c(OC)cc1N1CCC(N2CCN(S(C)(=O)=O)CC2)CC1 | 4.69 µM (active) |
| COc1ccc(-c2oc3cc(OC)ccc3c2C(=O)c2ccc(C#N)cc2)cc1 | 10.5 µM (active) |
| COc1nc(-c2ccc3c(c2)OCO3)n(-c2ccc(NC(=O)CSc3ccccc3)cc2)n1 | inactive |
| COc1ccc(COc2cc3oc(=O)c4cc(C(C)O)ccc4c3cc2OC)cc1 (stereo not given) | 3.72 µM (active) |
| CCOc1cc(N2CCC(O)CC2)ccc1Nc1ncc2c(n1)N(C)c1ccccc1C(=O)N2C | 1.05 µM (active) |
| CN(C)c1ccc(C2Nc3ccc4ccccc4c3C3=C2C(=O)CC(C)(C)C3)cc1Br (stereo not given) | inactive |
| O=C(O)CCc1ccc(NCc2cccc(Oc3ccccc3)c2)cc1 | inactive |
| Nc1ccc(S(=O)(=O)Nc2ccnn2-c2ccccc2)cc1 | inactive |
| c1ccc([C@H]2CN3CCSC3=N2)cc1 | inactive |
| NS(=O)(=O)c1cc2c(cc1Cl)NC=NS2(=O)=O | inactive |
| OCCn1cc(-c2cnc3nnn(Cc4ccc5ncccc5c4)c3n2)cn1 | inactive |
| CN(C)c1ccc(Nc2nc(N)n(C(=O)c3c(F)cccc3F)n2)cc1 | 20.9 µM (active) |
| CCn1cc(C(=O)O)c(=O)c2cc(F)c(N3CCNC(C)C3)c(F)c21 (stereo not given) | inactive |
| CN1CCN(CCCN2c3ccccc3Sc3ccc(C(F)(F)F)cc32)CC1 | inactive |
| COc1ccc(CCN2CCN(CCCc3ccccc3)CC2)cc1OC | 13.2 µM (active) |
| OC(CN1CCC(Cc2ccc(F)cc2)CC1)c1ccc(Cl)cc1 (stereo not given) | inactive |
| CNCc1ccc(-c2[nH]c3cc(F)cc4c3c2CCNC4=O)cc1 | 5.9 µM (active) |

| Structure (SMILES) | Potency |
| --- | --- |
| CCN(CC)CCCC(C)Nc1nc(C)cc(Nc2ccc3nc(C)cc(N)c3c2)n1 (stereo not given) | 14.8 µM (active) |
| CCc1ccc(CCOc2ccc(CC3SC(=O)NC3=O)cc2)nc1 (stereo not given) | inactive |
| CCCC(CCC)C(=O)O | inactive |
| Cc1cc(SCc2sc(-c3ccc(C(F)(F)F)cc3)nc2C)ccc1OCC(=O)O | inactive |
| NC(=O)c1ccc(-c2nc(-c3ccc4c(c3)OCO4)c(-c3ccccn3)[nH]2)cc1 | inactive |
| Nc1nc2[nH]cc(CCc3ccc(C(=O)N[C@@H](CCC(=O)O)C(=O)O)cc3)c2c(=O)[nH]1 | 0.469 µM (active) |
| COc1cc2c(cc1OC)CN(CCc1ccc(NC(=O)c3cccc4c(=O)c5cccc(OC)c5[nH]c34)cc1)CC2 | inactive |
| C#Cc1cccc(Nc2ncnc3cc(OCCOC)c(OCCOC)cc23)c1 | 5.9 µM (active) |
| NC[C@H](O)c1ccc(O)c(O)c1 | inactive |
| CCCc1nc2c(C)cc(-c3nc4ccccc4n3C)cc2n1Cc1ccc(-c2ccccc2C(=O)O)cc1 | inactive |
| CCCc1nn(C)c2c(=O)[nH]c(-c3cc(S(=O)(=O)N4CCN(C)CC4)ccc3OCC)nc12 | inactive |
| Cc1ccnc(NS(=O)(=O)c2ccc(NC(=O)Nc3ccc(S(=O)(=O)Nc4nccc(C)n4)cc3)cc2)n1 | 23.5 µM (active) |
| O=C1CCC(N2C(=O)c3ccccc3C2=O)C(=O)N1 (stereo not given) | inactive |
| CCOC(=O)N1CCC(=C2c3ccc(Cl)cc3CCc3cccnc32)CC1 | 0.0017 µM (active) |
| COc1ccc(-c2ccc3c(N4CCOCC4)nc(N4C[C@@H](C)O[C@@H](C)C4)nc3n2)cc1CO | 1.32 µM (active) |
| Cn1cnc2c(F)c(Nc3ccc(Br)cc3Cl)c(C(=O)NOCCO)cc21 | 0.743 µM (active) |
| CC(C=CC1=C(C)CCCC1(C)C)=CC=CC(C)=CC(=O)O | 23.5 µM (active) |
| Oc1ccc(C2CNCCc3c2cc(O)c(O)c3Cl)cc1 (stereo not given) | inactive |
| Nc1nccc(-c2ccc3noc(-c4ccc(Cl)cc4)c3c2)n1 | inactive |
| NC(=O)c1ccc(I)c([N+](=O)[O-])c1 | inactive |
